Some test systems named below: RPMI-8226 leukemia; OVCAR-8 ovarian; OVCAR-5 ovarian; OVCAR-4 ovarian; SK-OV-3 ovarian; IGROV1 ovarian; HS 578T breast; NCI/ADR-RES ovarian; T-47D breast; BT-549 breast; MDA-MB-435 melanoma; SW-620 colon; MCF7 breast; HCT-116 colon; HCC-2998 colon; KM12 colon.
Assay in all cases: NCI-60 one-dose screen, 48 h (100 = growth as untreated, 0 = no growth, -100 = all killed)
Holding throughout (details): 10 µM unless noted

The panel holds about 83,000 compounds, 20% with a hit somewhere; the sample as a whole holds those more often.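 Results are percent growth after 48 hours of single-concentration exposure. 100 means growth as in untreated cells, lower positive values show inhibition; negative values down to -100 show cell death.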 Values without a mark were called inactive. Calls of active or inactive are those of the source. Rule for the calls: active = growth percent below 10; inactive = the rest.

Take `COc1ccc([C@@H]2[C@@H](O)C(=O)N2c2cc(OC)c(OC)c(OC)c2)cc1Cl`: the growth in the assay with RPMI-8226 leukemia was 28.4%; in the assay on OVCAR-8 ovarian, -11.7% (active); with OVCAR-5 ovarian, 28.9%; in the assay on OVCAR-4 ovarian, 68.7%; with SK-OV-3 ovarian, 23.9%; in the assay on IGROV1 ovarian, 27.1%. Also, the growth was 8.59% (active) with HS 578T breast; -21.2% (active) in the assay with NCI/ADR-RES ovarian; 103% with T-47D breast; -9.18% (active) with BT-549 breast; -8.49% (active) with MDA-MB-435 melanoma; 17.9% in the assay on SW-620 colon. Also, the growth in the assay on MCF7 breast is 11.5%; with HCT-116 colon, 2.44% (active); with HCC-2998 colon, 8.34% (active); with KM12 colon, 13.2%.
For `c1cncc(-c2cn3nc(-c4c[nH]c5ccccc45)sc3n2)c1`, the growth is 63.1% with RPMI-8226 leukemia; 52.2% in the assay with OVCAR-8 ovarian; 43.4% in the assay with OVCAR-5 ovarian; 83.3% with OVCAR-4 ovarian; 86.2% with SK-OV-3 ovarian; 59.8% in the assay with IGROV1 ovarian. Also, the growth in the assay on HS 578T breast is 57.8%; in the assay on NCI/ADR-RES ovarian, 18.3%; in the assay with T-47D breast, 69.7%; in the assay on BT-549 breast, 33.3%; with MDA-MB-435 melanoma, -38% (active); in the assay with SW-620 colon, 28.6%. The growth is 34.7% with MCF7 breast, 28.8% in the assay with HCT-116 colon, 59.1% with HCC-2998 colon and 26.6% in the assay on KM12 colon.
`COc1cc(C2CC(c3ccc(Nc4nc(NCCO)nc(Nc5ccc(Cl)cc5)n4)cc3)=Nc3c(N)nc(N)nc3N2)cc(OC)c1OC` (centres undefined): the growth in the assay with RPMI-8226 leukemia is 37.5%; with OVCAR-8 ovarian, 47.6%; in the assay on OVCAR-5 ovarian, 119%; with OVCAR-4 ovarian, 65.2%; in the assay on SK-OV-3 ovarian it was 125%; with IGROV1 ovarian, 62.5%. Also, the growth is 35% in the assay on HS 578T breast; 103% with NCI/ADR-RES ovarian; 54.5% in the assay on T-47D breast; 52.1% with BT-549 breast; 74.6% in the assay with MDA-MB-435 melanoma; 51.6% in the assay on SW-620 colon. Moreover, the growth with MCF7 breast was 42.7%; with HCT-116 colon, 23.6%; with HCC-2998 colon it was 94.5%; in the assay on KM12 colon, 61.9%.
For `Cc1occc1-c1nc2s/c(=C\c3cn(-c4ccccc4)nc3-c3ccccc3)c(=O)n2n1`, the growth in the assay on RPMI-8226 leukemia is 99.1%; with OVCAR-8 ovarian, 101%; in the assay on OVCAR-5 ovarian, 99.5%; with OVCAR-4 ovarian it was 97%; in the assay with SK-OV-3 ovarian, 113%; in the assay on IGROV1 ovarian, -96.2% (active). Further, the growth with HS 578T breast was 105%; with NCI/ADR-RES ovarian, 97.9%; in the assay with T-47D breast, 95.2%; in the assay with BT-549 breast it was 97.7%; with MDA-MB-435 melanoma, 98.9%; with SW-620 colon it was 97.5%. The growth in the assay with MCF7 breast is 91.9%; in the assay with HCT-116 colon, 98.7%; with HCC-2998 colon, 101%; in the assay with KM12 colon it was 102%.
For the molecule `COc1ccc2c(C3=C(c4c[nH]c5ccccc45)C(=O)N(O)C3=O)coc2c1`, the growth in the assay on RPMI-8226 leukemia was 72.1%; in the assay with OVCAR-8 ovarian, 77.5%; with OVCAR-5 ovarian, 105%; in the assay on OVCAR-4 ovarian it was 114%; with SK-OV-3 ovarian, 86.5%; with IGROV1 ovarian, 77.1%. Also, the growth is 96.4% with HS 578T breast; 99.5% with NCI/ADR-RES ovarian; 40.6% in the assay on T-47D breast; 118% with BT-549 breast; 107% in the assay with MDA-MB-435 melanoma; 98.6% in the assay on SW-620 colon. Further, the growth with MCF7 breast was 44.5%; in the assay on HCT-116 colon, 93.1%; in the assay with HCC-2998 colon it was 103%; in the assay on KM12 colon it was 97.6%.
For the molecule `COc1ccc2c(C3=C(c4cn(C)c5ccccc45)C(=O)NC3=O)coc2c1`, the growth was 11.6% with RPMI-8226 leukemia; 41% with OVCAR-8 ovarian; 43% with OVCAR-5 ovarian; 79% in the assay on OVCAR-4 ovarian; 47.6% in the assay with SK-OV-3 ovarian; 47.2% in the assay with IGROV1 ovarian. For the same molecule, the growth with HS 578T breast is 9.64% (active); in the assay with NCI/ADR-RES ovarian, 25.1%; with T-47D breast, 44%; in the assay with BT-549 breast it was 82.6%; in the assay with MDA-MB-435 melanoma it was 6.58% (active); with SW-620 colon, 39%. For the same molecule, the growth was 24.3% with MCF7 breast, 15.8% in the assay with HCT-116 colon, 28.2% with HCC-2998 colon and 32.1% in the assay with KM12 colon.
As for `CC1(C)CC[C@]2(C(=O)N3CCCNCC3)CC[C@]3(C)C(=CC[C@@H]4[C@@]5(C)CCC(=O)C(C)(C)[C@@H]5CC[C@]43C)[C@H]2C1`, the growth in the assay on RPMI-8226 leukemia is 98.7%; with OVCAR-8 ovarian, 103%; with OVCAR-5 ovarian, 104%; in the assay with OVCAR-4 ovarian, 116%; in the assay with SK-OV-3 ovarian it was 115%; with IGROV1 ovarian, 117%. Moreover, the growth is 106% in the assay on HS 578T breast; 100% in the assay on NCI/ADR-RES ovarian; 100% in the assay on T-47D breast; 112% with BT-549 breast; 112% with MDA-MB-435 melanoma; 101% in the assay on SW-620 colon. The growth in the assay with MCF7 breast is 93.6%; in the assay with HCT-116 colon, 103%; with HCC-2998 colon, 102%; in the assay on KM12 colon, 105%.
As for `COc1cc2c3c(n(CCCN4CCCC4)c(=O)c2cc1OC)-c1cc2c(cc1C3=O)OCO2`, the growth was -41.2% (active) in the assay on RPMI-8226 leukemia; -65.3% (active) in the assay with OVCAR-8 ovarian; -73.1% (active) in the assay on OVCAR-5 ovarian; -59.2% (active) in the assay on OVCAR-4 ovarian; 53.7% in the assay on SK-OV-3 ovarian; -70.9% (active) with IGROV1 ovarian. For the same molecule, the growth is 88.6% in the assay on HS 578T breast; -39.6% (active) with NCI/ADR-RES ovarian; 78.3% with T-47D breast; 82.3% in the assay on BT-549 breast; -12.5% (active) in the assay on MDA-MB-435 melanoma; -63.1% (active) in the assay with SW-620 colon. Moreover, the growth was -71.7% (active) in the assay on MCF7 breast, -84% (active) in the assay with HCT-116 colon, 42.2% in the assay on HCC-2998 colon and -23.4% (active) with KM12 colon.
For `Clc1ccccc1/C=C/c1nn2c(-c3ccncc3)nnc2s1`, the growth in the assay on RPMI-8226 leukemia is 101%; with OVCAR-8 ovarian it was 103%; in the assay with OVCAR-5 ovarian, 109%; in the assay with OVCAR-4 ovarian, 103%; with SK-OV-3 ovarian, 121%; in the assay with IGROV1 ovarian, 102%. Also, the growth in the assay on HS 578T breast was 97.7%; with NCI/ADR-RES ovarian it was 106%; in the assay on T-47D breast, 95%; with BT-549 breast, 107%; with MDA-MB-435 melanoma, 103%; in the assay with SW-620 colon, 108%. Also, the growth is 66.4% in the assay with MCF7 breast, 96.5% in the assay with HCT-116 colon, 101% in the assay with HCC-2998 colon and 110% in the assay with KM12 colon.
